We go through 1 compound from ChEMBL document CHEMBL2218924, “A broad activity screen in support of a chemogenomic map for kinase signalling research and drug discovery” (Biochem J, 2013).

For assay [1], the target named is T1, Ephrin type-B receptor 1 (Homo sapiens) (UniProt P54762).
T1 sequence (whole entry): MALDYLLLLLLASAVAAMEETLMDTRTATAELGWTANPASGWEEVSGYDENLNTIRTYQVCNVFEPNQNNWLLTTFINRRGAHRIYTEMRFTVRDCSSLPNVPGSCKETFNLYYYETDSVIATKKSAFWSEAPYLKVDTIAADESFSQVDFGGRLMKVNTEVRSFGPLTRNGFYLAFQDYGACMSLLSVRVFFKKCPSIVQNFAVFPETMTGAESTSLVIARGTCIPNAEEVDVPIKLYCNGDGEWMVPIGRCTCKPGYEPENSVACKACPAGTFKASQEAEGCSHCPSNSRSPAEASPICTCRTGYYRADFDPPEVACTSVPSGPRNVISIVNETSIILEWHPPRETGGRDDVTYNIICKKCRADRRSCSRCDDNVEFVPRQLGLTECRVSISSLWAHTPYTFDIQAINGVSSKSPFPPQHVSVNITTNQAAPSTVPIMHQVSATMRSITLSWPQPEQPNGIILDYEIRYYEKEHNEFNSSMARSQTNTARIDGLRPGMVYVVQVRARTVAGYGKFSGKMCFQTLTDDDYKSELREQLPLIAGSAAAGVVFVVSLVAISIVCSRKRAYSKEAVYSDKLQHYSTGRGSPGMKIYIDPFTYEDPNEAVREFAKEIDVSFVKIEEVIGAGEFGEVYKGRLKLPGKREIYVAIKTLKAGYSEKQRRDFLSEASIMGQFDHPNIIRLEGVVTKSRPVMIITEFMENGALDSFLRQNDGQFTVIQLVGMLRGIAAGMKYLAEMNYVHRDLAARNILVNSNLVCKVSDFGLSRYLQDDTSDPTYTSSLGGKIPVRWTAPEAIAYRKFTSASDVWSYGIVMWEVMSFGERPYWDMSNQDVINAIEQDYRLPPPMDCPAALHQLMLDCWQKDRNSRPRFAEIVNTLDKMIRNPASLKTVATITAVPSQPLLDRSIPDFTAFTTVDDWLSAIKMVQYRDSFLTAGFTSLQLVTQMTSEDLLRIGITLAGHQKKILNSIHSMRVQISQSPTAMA
The settings on record: at 10 µM.

Assay [2] addresses T2, Ephrin type-B receptor 2 (Homo sapiens) (UniProt P29323).
T2 sequence (whole entry): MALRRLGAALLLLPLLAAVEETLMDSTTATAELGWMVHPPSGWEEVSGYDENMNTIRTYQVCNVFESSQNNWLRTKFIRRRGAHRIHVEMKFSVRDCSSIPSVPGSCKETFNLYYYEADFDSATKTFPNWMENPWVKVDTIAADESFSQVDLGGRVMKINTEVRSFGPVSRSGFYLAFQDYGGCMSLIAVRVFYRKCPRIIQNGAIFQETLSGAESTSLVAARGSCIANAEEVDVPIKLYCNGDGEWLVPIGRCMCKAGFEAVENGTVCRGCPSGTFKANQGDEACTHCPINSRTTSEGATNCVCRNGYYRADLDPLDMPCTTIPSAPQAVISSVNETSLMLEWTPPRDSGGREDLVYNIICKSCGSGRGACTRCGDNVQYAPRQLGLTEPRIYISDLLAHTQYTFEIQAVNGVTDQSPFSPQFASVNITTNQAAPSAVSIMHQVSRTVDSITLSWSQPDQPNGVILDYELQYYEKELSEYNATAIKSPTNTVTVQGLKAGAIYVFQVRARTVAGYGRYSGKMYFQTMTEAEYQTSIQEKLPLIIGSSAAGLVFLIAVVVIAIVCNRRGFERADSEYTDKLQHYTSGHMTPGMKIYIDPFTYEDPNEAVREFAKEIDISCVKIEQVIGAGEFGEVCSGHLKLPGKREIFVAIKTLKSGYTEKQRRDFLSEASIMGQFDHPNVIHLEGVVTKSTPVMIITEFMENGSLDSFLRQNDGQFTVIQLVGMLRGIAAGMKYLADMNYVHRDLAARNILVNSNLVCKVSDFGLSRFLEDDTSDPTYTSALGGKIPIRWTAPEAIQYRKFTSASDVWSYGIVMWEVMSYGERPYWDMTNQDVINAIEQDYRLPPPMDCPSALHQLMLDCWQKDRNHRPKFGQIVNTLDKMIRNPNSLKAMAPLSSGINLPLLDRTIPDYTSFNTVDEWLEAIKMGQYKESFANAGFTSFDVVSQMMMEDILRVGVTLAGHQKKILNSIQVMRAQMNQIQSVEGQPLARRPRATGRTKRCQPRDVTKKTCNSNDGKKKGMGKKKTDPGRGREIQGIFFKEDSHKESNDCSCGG
The settings on record: at 1 µM.

For assay [3], the target named is T2, Ephrin type-B receptor 2 (Homo sapiens). Particulars: at 10 µM; call rule not given here.
The target of assay [4] is T3, Ephrin type-B receptor 3 (Homo sapiens) (UniProt P54753).
T3 sequence (whole entry): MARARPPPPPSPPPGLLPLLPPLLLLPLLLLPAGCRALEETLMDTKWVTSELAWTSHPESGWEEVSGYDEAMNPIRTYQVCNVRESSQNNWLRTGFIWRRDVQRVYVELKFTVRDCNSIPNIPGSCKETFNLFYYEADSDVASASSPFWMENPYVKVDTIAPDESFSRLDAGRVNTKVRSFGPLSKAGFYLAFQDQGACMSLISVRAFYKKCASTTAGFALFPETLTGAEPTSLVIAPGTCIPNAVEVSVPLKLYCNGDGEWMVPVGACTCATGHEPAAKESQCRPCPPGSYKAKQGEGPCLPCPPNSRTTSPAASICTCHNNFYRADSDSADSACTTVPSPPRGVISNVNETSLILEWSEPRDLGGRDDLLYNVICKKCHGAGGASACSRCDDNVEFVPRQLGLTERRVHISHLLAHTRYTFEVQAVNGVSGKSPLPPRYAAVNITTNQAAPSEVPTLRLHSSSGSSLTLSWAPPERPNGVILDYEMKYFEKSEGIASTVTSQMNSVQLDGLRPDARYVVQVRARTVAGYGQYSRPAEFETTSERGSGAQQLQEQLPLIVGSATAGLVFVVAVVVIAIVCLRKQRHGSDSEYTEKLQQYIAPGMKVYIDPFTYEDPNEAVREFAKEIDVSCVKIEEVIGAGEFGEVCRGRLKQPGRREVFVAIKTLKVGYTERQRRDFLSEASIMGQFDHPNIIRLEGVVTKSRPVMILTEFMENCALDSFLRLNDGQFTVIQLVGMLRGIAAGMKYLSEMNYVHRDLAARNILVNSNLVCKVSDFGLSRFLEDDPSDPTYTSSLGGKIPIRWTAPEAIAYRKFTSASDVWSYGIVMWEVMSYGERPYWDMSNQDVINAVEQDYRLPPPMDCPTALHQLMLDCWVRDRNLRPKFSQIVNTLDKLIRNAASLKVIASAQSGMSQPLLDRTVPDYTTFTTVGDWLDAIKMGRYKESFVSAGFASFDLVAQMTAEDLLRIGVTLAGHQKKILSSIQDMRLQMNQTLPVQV
Particulars: at 1 µM.

Assay [5] addresses T3, Ephrin type-B receptor 3 (Homo sapiens). Particulars: at 10 µM.
Assay [6] concerns the target T4, Ephrin type-B receptor 4 (Homo sapiens) (UniProt P54760).
T4 sequence (whole entry): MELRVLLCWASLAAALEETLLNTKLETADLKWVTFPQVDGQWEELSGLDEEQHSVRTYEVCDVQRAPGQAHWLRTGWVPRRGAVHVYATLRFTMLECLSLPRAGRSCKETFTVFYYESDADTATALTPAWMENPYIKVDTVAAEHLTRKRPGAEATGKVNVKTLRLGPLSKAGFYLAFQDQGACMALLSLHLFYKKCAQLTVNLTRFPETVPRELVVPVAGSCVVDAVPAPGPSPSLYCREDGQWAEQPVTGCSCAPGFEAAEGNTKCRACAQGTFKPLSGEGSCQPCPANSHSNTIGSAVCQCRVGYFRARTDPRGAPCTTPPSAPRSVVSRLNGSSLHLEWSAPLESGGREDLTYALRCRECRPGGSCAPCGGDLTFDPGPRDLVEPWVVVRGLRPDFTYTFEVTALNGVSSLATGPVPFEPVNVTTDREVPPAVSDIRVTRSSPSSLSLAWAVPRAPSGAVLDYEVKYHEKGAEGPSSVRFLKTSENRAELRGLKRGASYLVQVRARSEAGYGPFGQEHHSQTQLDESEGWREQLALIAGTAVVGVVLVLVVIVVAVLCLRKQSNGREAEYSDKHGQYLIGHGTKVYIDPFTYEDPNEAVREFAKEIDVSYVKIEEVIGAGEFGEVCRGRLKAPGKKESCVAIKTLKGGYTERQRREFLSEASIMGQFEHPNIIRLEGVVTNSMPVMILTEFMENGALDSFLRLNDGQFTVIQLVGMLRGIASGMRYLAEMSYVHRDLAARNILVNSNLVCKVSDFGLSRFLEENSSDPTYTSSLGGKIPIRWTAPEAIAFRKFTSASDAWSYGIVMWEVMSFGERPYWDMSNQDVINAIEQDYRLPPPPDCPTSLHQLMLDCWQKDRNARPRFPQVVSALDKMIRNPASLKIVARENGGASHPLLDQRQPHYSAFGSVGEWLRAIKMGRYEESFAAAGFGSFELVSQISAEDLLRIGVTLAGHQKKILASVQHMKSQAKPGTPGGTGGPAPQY
The settings on record: at 1 µM.

Assay [7] has as its target T4, Ephrin type-B receptor 4 (Homo sapiens). The settings on record: at 10 µM.
The target of assay [8] is Receptor tyrosine-protein kinase erbB-4 (Homo sapiens) (UniProt Q15303). The settings on record: at 1 µM.
Chain of Receptor tyrosine-protein kinase erbB-4 (Homo sapiens) (Q15303 whole entry): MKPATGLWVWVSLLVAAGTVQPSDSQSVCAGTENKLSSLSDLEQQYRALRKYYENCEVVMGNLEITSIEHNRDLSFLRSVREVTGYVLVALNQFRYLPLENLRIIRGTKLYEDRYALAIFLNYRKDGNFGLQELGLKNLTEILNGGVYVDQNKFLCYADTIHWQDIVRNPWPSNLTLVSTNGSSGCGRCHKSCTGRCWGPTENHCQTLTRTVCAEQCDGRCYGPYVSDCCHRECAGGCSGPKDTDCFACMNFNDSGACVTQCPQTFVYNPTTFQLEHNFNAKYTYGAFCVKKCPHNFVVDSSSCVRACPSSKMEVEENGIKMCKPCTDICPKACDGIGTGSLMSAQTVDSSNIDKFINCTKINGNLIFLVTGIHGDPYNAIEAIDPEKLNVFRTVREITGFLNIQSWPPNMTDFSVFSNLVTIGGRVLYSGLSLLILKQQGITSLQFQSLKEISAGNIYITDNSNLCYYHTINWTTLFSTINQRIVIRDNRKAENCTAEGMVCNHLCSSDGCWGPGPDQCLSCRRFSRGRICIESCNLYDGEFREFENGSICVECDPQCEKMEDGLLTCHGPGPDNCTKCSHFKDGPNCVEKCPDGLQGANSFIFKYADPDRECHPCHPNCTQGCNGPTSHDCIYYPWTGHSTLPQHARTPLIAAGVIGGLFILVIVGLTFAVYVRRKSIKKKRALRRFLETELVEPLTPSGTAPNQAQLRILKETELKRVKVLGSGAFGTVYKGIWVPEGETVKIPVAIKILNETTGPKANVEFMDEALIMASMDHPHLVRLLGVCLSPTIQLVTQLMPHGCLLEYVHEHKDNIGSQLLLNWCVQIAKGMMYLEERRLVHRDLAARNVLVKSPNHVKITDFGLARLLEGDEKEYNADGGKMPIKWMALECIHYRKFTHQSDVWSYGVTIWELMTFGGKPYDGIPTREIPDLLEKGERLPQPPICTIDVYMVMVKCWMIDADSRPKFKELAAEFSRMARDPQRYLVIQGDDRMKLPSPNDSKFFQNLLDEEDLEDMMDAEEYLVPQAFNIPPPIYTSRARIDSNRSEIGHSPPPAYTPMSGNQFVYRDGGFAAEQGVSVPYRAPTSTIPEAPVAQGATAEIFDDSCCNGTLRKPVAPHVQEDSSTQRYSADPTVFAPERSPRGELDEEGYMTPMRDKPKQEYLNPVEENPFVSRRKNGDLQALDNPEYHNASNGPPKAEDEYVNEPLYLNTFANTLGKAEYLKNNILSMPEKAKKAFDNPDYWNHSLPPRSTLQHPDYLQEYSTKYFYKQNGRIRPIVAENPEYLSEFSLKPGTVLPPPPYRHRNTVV
Assay [9] has the same target. The settings on record: at 10 µM.
The target of assay [10] is Focal adhesion kinase 1 (Homo sapiens) (UniProt Q05397). Particulars: at 1 µM.
Chain of Focal adhesion kinase 1 (Homo sapiens) (Q05397 2-1052 limits assumed): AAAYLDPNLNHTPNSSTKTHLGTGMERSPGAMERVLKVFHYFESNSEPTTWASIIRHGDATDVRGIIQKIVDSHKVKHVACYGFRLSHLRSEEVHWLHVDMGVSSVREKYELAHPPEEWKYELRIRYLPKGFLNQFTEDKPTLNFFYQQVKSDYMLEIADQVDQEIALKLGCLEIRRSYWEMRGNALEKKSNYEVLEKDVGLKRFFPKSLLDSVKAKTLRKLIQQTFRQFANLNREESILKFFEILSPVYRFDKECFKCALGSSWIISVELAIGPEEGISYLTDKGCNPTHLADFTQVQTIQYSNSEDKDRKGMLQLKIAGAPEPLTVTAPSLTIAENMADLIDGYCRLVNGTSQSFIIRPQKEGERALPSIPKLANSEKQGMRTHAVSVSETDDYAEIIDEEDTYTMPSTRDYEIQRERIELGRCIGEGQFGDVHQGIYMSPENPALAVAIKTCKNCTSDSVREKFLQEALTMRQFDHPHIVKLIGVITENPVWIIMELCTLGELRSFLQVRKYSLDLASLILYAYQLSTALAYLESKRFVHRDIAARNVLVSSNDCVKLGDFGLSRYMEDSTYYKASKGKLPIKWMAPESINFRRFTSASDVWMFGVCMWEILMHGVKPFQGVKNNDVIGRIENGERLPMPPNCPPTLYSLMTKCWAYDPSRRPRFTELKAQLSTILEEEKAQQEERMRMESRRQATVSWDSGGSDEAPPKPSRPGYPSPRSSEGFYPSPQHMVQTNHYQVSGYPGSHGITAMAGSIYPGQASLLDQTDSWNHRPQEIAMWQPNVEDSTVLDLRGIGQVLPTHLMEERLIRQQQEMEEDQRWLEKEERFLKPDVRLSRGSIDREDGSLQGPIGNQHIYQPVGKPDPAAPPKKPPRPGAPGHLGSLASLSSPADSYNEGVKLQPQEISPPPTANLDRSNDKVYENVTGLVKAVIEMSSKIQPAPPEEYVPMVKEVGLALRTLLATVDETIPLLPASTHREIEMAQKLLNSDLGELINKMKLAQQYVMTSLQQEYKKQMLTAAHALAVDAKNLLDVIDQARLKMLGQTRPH

As usually defined, the residual activity is the signal under treatment as a percentage of the control signal. `O=C1NC(=O)/C(=C\c2ccc3nccnc3c2)S1`: the residual activity in assay [1] was 96%; in assay [2], 98%; in assay [3] it was 119%; in assay [4], 113% (inactive); in assay [5], 104%; in assay [6] it was 95%. The residual activity in [7] was 111%; in assay [8], 88%; in [9], 92%; in assay [10], 90%.
